# Experimental data: PubChem BioAssay (NCATS)
# “And” between values parts separate entries of the source, which are not always exact repeats. Equal entries are not always repeated. Records with an inconclusive call do not appear. Where a call stands in place of a potency, no number is given. The source made the active and inactive calls. Unless noted, the call rests on the fitted dose curve; in most records, active means well fitted curve in the direction sought with a large enough effect; inconclusive means small, poorly fitted or top-dose-only effect, or another doubt; inactive means no such curve, though single readings can be large; an effect the other way counts as inactive or inconclusive.
# Assays:
# [1] = Primary qHTS for inhibitors of La Crosse Virus (LACV) - induced cell death in SH-SY5Y cells (AID 1508616);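 further: top concentration of the series differs between compounds; higher means more rescue of cells from virus-induced death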
# Procedure, shortened: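 Cytopathicity rescue screen: compounds pinned onto SH-SY5Y cells, which are then infected with LACV (MOI 0.01) and held 6 days at 37C. Percent activity is scaled between infected DMSO control and uninfected DMSO control.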
# [2] = molecular target: Calcium and integrin-binding protein 1 (Homo sapiens) (UniProt Q99828); assay: Validation qHTS for Identification of Calcium Integrin Binding protein 1 (CIB1) Competitor (AID 1508618)
# Procedure, shortened: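 Fluorescence polarization with 1 uM CIB1-GST and 100 nM FITC-alphaIIb peptide in HEPES pH 7.4, NaCl, 5 mM CaCl2, Tween20. Compounds at up to 114 uM final, preincubated with protein 15 min; read after 15 min more at RT.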
# [3] = Primary qHTS for small molecule stabilizers of the endoplasmic reticulum resident proteome: Secreted ER Calcium Modulated Protein (SERCaMP) assay (AID 1508630)
# Procedure, shortened: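 The SH-SY5Y reporter protocol was run at 3 concentrations up to 38.3 uM (primary) or 11 concentrations (follow-up): 16 h compound, 100 nM thapsigargin for 4 h, then extracellular luciferase luminescence.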
# Papain (Carica papaya) = Papain (Carica papaya) (UniProt P00784); assay: Primary qHTS assay for inhibitors of the protease papain (AID 1645873);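 further: papain turnover of Z-FR-AMC read as the AMC fluorescence gain over 10 min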; further: potency means the concentration at half of the fitted maximal effect
# [4] = molecular target: Catechol O-methyltransferase (Homo sapiens) (UniProt P21964); assay: Confirmatory Screen for Target Class Profiling of Small Molecule Inhibitors of Methyltransferases (AID 1745852; calls by dose curve); details: MTase-Glo luminescence, SAH detection, recombinant enzyme; measured here: COMT max response; stronger effect = lower value
# [5] = molecular target: Guanidinoacetate N-methyltransferase (Homo sapiens) (UniProt Q14353); assay: as above; details: MTase-Glo luminescence, SAH detection, recombinant enzyme; activity change, negative = inhibition: at 57.3 µM (top of the series)
# [6] = molecular target: Nicotinamide N-methyltransferase (Homo sapiens) (UniProt P40261); assay: as above; details: MTase-Glo luminescence, SAH detection, recombinant enzyme; measured here: NNMT max response; stronger effect = lower value
# [7] = molecular target: Phenylethanolamine N-methyltransferase (Homo sapiens) (UniProt P11086); assay: as above; details: MTase-Glo luminescence, SAH detection, recombinant enzyme; measured here: PNMT max response; stronger effect = lower value
# [8] = NCATS anti-infectives library activity on HEK293 viability as a counter-qHTS vs the C. elegans viability qHTS (AID 1745854)
# Procedure, shortened: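 CellTiter-Glo luminescence, read on a CCD imager, scored viability of HEK293 cells after 24 hr compound exposure at 37C. Library tested in several concentrations, 1:5 steps, up to 41.7 uM; digitonin served as control.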
# [9] = molecular target: Rap guanine nucleotide exchange factor 3 (Homo sapiens) (UniProt O95398); assay: Confirmatory qHTS for antagonist of cAMP-regulated guanine nucleotide exchange factor 3 (EPAC1) (AID 1645880); further: nearly all actives have a fitted effect of over 55% in size; further: potency means the concentration at half of the fitted maximal effect
# Procedure, shortened: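 Released BODIPY-GDP fluoresces less than Rap1-bound BODIPY-GDP; the signal is followed at 480/540 nm at 5-min intervals over 30 min, after 5 min at room temperature. Reactions contain 100 nM EPAC1, 250 nM RAP1B-BODIPY-GDP and 50 uM GDP; results are normalized to ATA and DMSO.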
# [10] = molecular target: Rap guanine nucleotide exchange factor 3 (Homo sapiens) (UniProt O95398); assay: Confirmatory qHTS for agonist of cAMP-regulated guanine nucleotide exchange factor 3 (EPAC1) (AID 1645881); further: nearly all actives have a fitted effect of over 75% in size; further: potency means the concentration at half of the fitted maximal effect
# [11] = molecular target: Rap guanine nucleotide exchange factor 4 (Homo sapiens) (UniProt Q8WZA2); assay: Confirmatory qHTS for agonist of cAMP-regulated guanine nucleotide exchange factor 4 (EPAC2) (AID 1645884);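 further: nucleotide exchange releases bodipy-GDP from Rap1 and this lowers its fluorescence; nearly all actives have a fitted effect of over 65% in size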; further: potency means the concentration at half of the fitted maximal effect
# [12] = molecular target: Rap guanine nucleotide exchange factor 4 (Homo sapiens) (UniProt Q8WZA2); assay: Confirmatory qHTS for antagonist of cAMP-regulated guanine nucleotide exchange factor 4 (EPAC2) (AID 1645885); further: nearly all actives have a fitted effect of over 25% in size; further: potency means the concentration at half of the fitted maximal effect
# [13] = Primary qHTS for inhibitors of nuclear receptor binding SET domain protein 2 (NSD2) in an isogenic RCH-ACV NSD2 p.E1099K mutant (9B) (AID 1645876); further: nearly all actives have a fitted effect of over 70% in size
# [14] = Primary qHTS for inhibitors of nuclear receptor binding SET domain protein 2 (NSD2) in an RCH-ACV wild type WT cells (2C) (AID 1645877); further: nearly all actives have a fitted effect of over 70% in size
# [15] = molecular target: Rap guanine nucleotide exchange factor 3 (Homo sapiens) (UniProt O95398); assay: Counterscreen qHTS for antagonist of cAMP-regulated guanine nucleotide exchange factor 3 (EPAC1) (AID 1645888)
# Procedure, shortened: (§1)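 Measured: fluorescence of BODIPY-GDP bound to Rap1B, which falls as exchange proceeds. Conditions include 50 uM competing GDP, 5 and 30 min reads, and a later cAMP challenge for antagonist detection.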
# [16] = molecular target: Rap guanine nucleotide exchange factor 3 (Homo sapiens) (UniProt O95398); assay: Counterscreen qHTS for agonist of cAMP-regulated guanine nucleotide exchange factor 3 (EPAC1) (AID 1645889); further: nearly all actives have a fitted effect of over 40% in size
# Procedure, shortened: as §1
# Sequence of Phenylethanolamine N-methyltransferase (Homo sapiens) (P11086 whole entry, looked up): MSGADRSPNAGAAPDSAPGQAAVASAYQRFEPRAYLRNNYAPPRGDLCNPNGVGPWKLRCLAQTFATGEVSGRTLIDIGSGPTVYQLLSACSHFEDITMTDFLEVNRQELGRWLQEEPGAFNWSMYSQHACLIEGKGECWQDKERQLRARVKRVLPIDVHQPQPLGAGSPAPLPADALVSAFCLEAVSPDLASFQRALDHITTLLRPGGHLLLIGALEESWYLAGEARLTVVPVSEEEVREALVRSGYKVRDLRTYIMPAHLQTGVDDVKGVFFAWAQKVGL
# Sequence of Rap guanine nucleotide exchange factor 4 (Homo sapiens) (Q8WZA2 whole entry, looked up, the tested form may be a part): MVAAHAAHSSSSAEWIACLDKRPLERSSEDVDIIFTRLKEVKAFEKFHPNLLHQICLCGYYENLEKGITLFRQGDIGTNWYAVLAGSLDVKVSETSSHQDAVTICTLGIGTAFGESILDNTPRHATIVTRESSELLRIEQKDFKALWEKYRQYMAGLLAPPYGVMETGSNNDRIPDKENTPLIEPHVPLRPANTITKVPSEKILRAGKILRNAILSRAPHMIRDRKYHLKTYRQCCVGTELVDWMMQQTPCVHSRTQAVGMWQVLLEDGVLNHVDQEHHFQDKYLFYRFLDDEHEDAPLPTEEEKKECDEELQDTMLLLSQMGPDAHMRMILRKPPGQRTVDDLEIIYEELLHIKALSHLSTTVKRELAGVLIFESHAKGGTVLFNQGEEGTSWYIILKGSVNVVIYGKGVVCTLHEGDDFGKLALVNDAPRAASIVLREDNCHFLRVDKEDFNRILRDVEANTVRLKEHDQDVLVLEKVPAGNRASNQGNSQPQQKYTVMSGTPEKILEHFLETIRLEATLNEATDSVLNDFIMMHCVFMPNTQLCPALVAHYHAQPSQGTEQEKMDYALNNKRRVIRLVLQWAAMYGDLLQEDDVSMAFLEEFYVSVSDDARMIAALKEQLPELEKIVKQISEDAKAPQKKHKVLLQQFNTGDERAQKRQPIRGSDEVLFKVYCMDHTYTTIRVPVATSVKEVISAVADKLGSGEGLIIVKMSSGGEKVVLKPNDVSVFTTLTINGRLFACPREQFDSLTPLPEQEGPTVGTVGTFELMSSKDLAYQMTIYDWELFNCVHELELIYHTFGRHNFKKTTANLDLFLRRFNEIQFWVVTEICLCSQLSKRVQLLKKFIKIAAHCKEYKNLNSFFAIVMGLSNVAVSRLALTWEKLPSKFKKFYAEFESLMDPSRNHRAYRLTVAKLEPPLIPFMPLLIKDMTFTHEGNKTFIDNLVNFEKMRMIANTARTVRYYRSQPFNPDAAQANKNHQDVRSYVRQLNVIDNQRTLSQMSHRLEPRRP
# Sequence of Calcium and integrin-binding protein 1 (Homo sapiens) (Q99828 whole entry, looked up): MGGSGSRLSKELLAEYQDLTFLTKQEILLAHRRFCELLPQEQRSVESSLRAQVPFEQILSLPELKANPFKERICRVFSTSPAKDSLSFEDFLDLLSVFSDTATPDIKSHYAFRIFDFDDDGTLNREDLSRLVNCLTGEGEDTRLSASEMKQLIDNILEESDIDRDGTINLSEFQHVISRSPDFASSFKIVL
# Sequence of Catechol O-methyltransferase (Homo sapiens) (P21964 whole entry, looked up): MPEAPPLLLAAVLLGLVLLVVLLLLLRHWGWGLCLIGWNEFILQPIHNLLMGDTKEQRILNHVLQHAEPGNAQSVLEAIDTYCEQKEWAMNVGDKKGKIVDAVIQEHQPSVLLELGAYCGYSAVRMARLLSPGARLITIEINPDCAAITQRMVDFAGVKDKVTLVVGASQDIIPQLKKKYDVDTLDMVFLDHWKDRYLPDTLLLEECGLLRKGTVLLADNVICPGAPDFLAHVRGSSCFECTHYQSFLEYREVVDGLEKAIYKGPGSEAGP
# Sequence of Rap guanine nucleotide exchange factor 3 (Homo sapiens) (O95398 whole entry, looked up): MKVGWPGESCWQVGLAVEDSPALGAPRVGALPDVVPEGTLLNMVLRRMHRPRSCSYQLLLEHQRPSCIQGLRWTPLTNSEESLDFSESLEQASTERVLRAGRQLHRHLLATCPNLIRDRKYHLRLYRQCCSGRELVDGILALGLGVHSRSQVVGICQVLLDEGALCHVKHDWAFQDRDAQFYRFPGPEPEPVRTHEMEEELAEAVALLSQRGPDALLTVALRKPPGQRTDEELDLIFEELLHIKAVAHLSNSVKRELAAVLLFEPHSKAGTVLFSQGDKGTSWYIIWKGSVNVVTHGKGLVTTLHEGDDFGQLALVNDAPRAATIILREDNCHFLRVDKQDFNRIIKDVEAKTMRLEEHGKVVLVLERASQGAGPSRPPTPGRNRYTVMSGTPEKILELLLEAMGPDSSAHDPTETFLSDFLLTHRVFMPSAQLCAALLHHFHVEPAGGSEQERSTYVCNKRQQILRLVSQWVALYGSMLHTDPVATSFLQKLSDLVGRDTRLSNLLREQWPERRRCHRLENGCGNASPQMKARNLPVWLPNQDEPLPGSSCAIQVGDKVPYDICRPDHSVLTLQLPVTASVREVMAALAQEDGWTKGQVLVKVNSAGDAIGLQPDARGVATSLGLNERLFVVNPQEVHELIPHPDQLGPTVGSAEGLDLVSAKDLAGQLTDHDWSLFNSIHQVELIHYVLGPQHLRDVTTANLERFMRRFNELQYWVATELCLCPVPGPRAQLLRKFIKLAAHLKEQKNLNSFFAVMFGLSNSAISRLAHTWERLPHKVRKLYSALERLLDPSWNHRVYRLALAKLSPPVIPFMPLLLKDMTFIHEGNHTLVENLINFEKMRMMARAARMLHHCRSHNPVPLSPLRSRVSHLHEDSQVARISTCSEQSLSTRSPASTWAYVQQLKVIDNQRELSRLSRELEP
# Sequence of Papain (Carica papaya) (P00784 whole entry, looked up): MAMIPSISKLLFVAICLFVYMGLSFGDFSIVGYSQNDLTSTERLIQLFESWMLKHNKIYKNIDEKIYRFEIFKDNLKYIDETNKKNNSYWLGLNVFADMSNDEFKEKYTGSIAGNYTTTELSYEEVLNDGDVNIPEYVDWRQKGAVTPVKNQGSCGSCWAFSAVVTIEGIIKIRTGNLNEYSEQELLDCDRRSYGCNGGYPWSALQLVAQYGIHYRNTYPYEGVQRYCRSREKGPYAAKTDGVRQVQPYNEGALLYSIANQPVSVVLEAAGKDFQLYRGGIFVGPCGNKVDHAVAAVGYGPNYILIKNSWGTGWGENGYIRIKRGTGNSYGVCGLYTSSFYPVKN
# Sequence of Nicotinamide N-methyltransferase (Homo sapiens) (P40261 whole entry, looked up): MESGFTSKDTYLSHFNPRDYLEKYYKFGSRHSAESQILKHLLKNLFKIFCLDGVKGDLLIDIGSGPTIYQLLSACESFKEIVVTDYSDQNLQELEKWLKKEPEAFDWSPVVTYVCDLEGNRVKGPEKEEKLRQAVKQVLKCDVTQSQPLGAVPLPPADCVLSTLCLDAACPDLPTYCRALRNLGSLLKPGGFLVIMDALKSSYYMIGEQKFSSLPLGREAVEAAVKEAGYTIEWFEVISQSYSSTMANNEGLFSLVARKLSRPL
smiles,measurement,setting,value
Oc1cc(O)c2c(c1)O[C@H](c1ccc(O)c(O)c1)[C@@H](O)C2,Potency,[1],inactive
same,Potency,[2],inactive
same,Potency,[3],inactive
same,Potency,Papain (Carica papaya),inactive
same,activity,[4],171%
same,"activity change, negative = inhibition",[5],4.5%
same,activity,[6],-7.72%
same,activity,[7],7.68%
same,outcome,[8],inactive
C=CCN1CCc2c(cc(O)c(O)c2Cl)C(c2ccccc2)C1 (centres undefined),Potency,[1],inactive
same,Potency,[2],inactive
same,Potency,[3],inactive
same,Potency,Papain (Carica papaya),inactive
same,activity,[4],72.4%
same,"activity change, negative = inhibition",[5],5.83%
same,activity,[6],-9.01%
same,activity,[7],8.41%
NCCS(=O)O,Potency,[1],inactive
same,Potency,[2],inactive
same,Potency,[3],inactive
same,Potency,Papain (Carica papaya),inactive
Cn1c(=O)c2c(nc(/C=C/c3cccc(Cl)c3)n2C)n(C)c1=O,Potency,[1],inactive
same,Potency,[2],inactive
same,Potency,[3],inactive
same,Potency,Papain (Carica papaya),3.55 µM (active)
Nc1ncnc2c1nc(Br)n2C1OC2COP(=O)(O)O[C@@H]2C1O (some centres undefined),Potency,[1],inactive
same,Potency,[2],inactive
same,Potency,[3],inactive
same,Potency,Papain (Carica papaya),inactive
same,Potency,[9],3.14 µM (active)
same,Potency,[10],4.46 µM (active) and 3.97 µM (active)
same,Potency,[11],3.54 µM (active) and 3.16 µM (active)
same,Potency,[12],5.55 µM (active) and 3.93 µM (active)
N=C(N)SCCc1cnc[nH]1,Potency,[1],inactive
same,Potency,[2],inactive
same,Potency,[3],inactive
same,Potency,Papain (Carica papaya),inactive
same,activity,[4],-3.06%
same,"activity change, negative = inhibition",[5],-1.52%
same,activity,[6],-8.2%
same,activity,[7],-8.19%
CC(=O)NCCc1c[nH]c2ccc(O)cc12,Potency,[1],inactive
same,Potency,[2],inactive
same,Potency,[3],inactive
same,Potency,Papain (Carica papaya),inactive
same,Potency,[13],inactive
O=C1Nc2ccc(I)cc2/C1=C/c1cc(Br)c(O)c(Br)c1,Potency,[1],inactive
same,Potency,[2],inactive
same,Potency,[3],inactive
same,Potency,Papain (Carica papaya),inactive
same,Potency,[14],inactive
same,Potency,[9],19.8 µM (active)
same,Potency,[10],inactive
same,Potency,[11],inactive
same,Potency,[12],35 µM (active)
N[C@H]1CONC1=O,Potency,[1],inactive
same,Potency,[2],inactive
same,Potency,[3],inactive
same,Potency,Papain (Carica papaya),inactive
same,outcome,[8],inactive
O=C(O)/C=C/c1cnc[nH]1,Potency,[1],inactive
same,Potency,[2],inactive
same,Potency,Papain (Carica papaya),inactive
COc1ccc(CCn2nnnc2C2(c3ccc(C)cc3)CC2)cc1,Potency,[1],inactive
same,Potency,[2],inactive
same,Potency,[3],inactive
same,Potency,[9],inactive
same,Potency,[10],inactive
COC(=O)C1=C(C)NC(C)=C([N+](=O)[O-])C1c1ccccc1C(F)(F)F (centres undefined),Potency,[1],inactive
same,Potency,[2],inactive
same,Potency,[3],inactive
same,Potency,Papain (Carica papaya),inactive
same,Potency,[10],inactive
same,Potency,[11],inactive
same,Potency,[12],inactive
same,outcome,[15],inactive
same,outcome,[16],inactive
CCN1C(=O)C=CC1=O,Potency,[1],inactive
same,Potency,[2],inactive
same,Potency,[3],inactive
same,Potency,Papain (Carica papaya),inactive
same,outcome,[8],inactive
O=c1[nH]ccc2c(O)cccc12,Potency,[1],inactive
same,Potency,[2],inactive
same,Potency,[3],inactive
same,Potency,Papain (Carica papaya),inactive
same,activity,[4],1.23%
same,"activity change, negative = inhibition",[5],2.16%
same,activity,[6],-0.246%
same,activity,[7],1.15%
[Li+],Potency,[1],inactive
same,Potency,[2],inactive
same,Potency,[3],inactive
same,Potency,Papain (Carica papaya),inactive
